# Nrf2 inh = Nrf2 qHTS screen for inhibitors; 360,000 compounds, 2.1% hits; A549 ARE-Fluc reporter, luciferase luminescence, 18-24 h; Potency, µM (series often up to 46 µM), without a hit: top-dose activity change, negative = inhibition, usual class: inhibitors; also: potency is read from the fitted curve at half-maximal effect; % is scaled to controls: 0 for no effect and ±100 for the full control effect; nearly all actives have a fitted effect of over 60% in size
#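 A549 ARE_Fluc cells (5000/well, 5% FBS OPTI-MEM) pre-incubated 2 h, then treated with compounds 18-24 h at 37C/5% CO2 in concentration-response. CellTiter-Fluor viability read first; BugLite luciferase luminescence after 15 min at room temperature gives Nrf2 activity.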
# GALK inhibitor = qHTS Assay for Inhibitors of Human Galactokinase (GALK); Potency, µM (top dose mostly 57.5 µM), for the others: top-dose activity change, negative = inhibition, actives largely listed as inhibitors; Purified GALK, Kinase-Glo residual ATP luminescence; 270,000 compounds, 0.007% hits; P51570; also: potency is read from the fitted curve at half-maximal effect; % is scaled to controls: 0 for no effect and ±100 for the full control effect
# Target sequence (P51570 whole entry, looked up): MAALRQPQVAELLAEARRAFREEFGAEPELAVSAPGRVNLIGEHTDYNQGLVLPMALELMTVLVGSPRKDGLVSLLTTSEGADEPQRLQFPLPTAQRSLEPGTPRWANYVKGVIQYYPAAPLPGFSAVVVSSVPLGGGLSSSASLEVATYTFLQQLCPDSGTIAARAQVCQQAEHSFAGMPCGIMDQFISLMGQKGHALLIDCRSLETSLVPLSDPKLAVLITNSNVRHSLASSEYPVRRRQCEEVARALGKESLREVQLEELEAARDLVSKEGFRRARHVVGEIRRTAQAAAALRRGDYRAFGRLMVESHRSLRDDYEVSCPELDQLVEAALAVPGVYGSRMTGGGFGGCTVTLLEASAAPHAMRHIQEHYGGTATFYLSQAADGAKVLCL
#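 Galactose (100 uM) and ATP (35 uM) were turned over by 5 nM GALK for 1 h at RT. Kinase-Glo Plus then converted the remaining ATP into a luminescent signal.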
# miR-21 act = qHTS Assay for Modulators of miRNAs and/orActivators of miR-21 | Potency, µM (titrated, usually from 38.3 µM), for the others: at the highest dose activity change, positive = activation, actives largely listed as activators | HeLa miR-21 FLuc reporter, luciferase, 48 h | 340,000 tested, under 10 active;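 also: % of control where 0% means no effect; miR-21 action dims this reporter so a rising signal means less miR-21 action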
#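 HeLa cells stably expressing CMV-driven firefly luciferase with a downstream miR-21 binding sequence, endogenously expressing miR-21, were treated with titrations (up to about 40uM final) for 48 hours at 37 degree Celsius. Luciferase luminescence was read after lysis.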
# PI4K2A inh = qHTS for small molecular inhibitors of PI4K2A; 420,000 compounds, 0.13% hits; AID 1346378, 2018; activity change, negative = inhibition, % at 76.9 µM; purified PI4K2A, ADP-Glo luminescence, 1 h; active compounds read low; Phosphatidylinositol 4-kinase type 2-alpha (Homo sapiens), Q9BTU6; in the data active = activity change below about -50%; inconclusive = mostly about -30% to -49%;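 also: -100% = wells without enzyme as full effect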
#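 Compounds are screened against recombinant PI4K2A using PI as substrate and ATP, the latter dispensed at 300 microM. Reactions run one hour at ambient temperature before ADP-Glo detection; full inhibition defined by wells lacking enzyme.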
# A549 tox = Nrf2 qHTS screen for inhibitors: counterscreen for cytotoxicity; Potency, µM (doses to about 46 µM), for the others: top-dose activity change, negative = cytotoxicity, hits mostly inhibitors; A549 ARE-Fluc cells, CellTiter-Fluor viability, 18-24 h; AID 504648, 2011; 390,000 compounds, 0.16% hits; also: potency is read from the fitted curve at half-maximal effect; % is scaled to controls: 0 for no effect and ±100 for the full control effect
#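 Cytotoxicity counterscreen: CellTiter-Fluor fluorescence was measured in A549 ARE_Fluc cells after 18-24 h of compound exposure in a concentration series. The subsequent BugLite luminescent read reports ARE-luciferase activity.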
# Nrf2 activator = qHTS of Nrf2 Activators; AREc32 ARE-luciferase reporter (MCF7-derived line), luminescence, 24 h; Potency, µM (top dose mostly 46.1 µM), without a hit: at the top dose activation, most hits filed as activators; 410,000 compounds, 0.31% hits; also: potency is read from the fitted curve at half-maximal effect; % of control where 0% means no effect; nearly all actives have a fitted effect of over 65% in size
#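 AREc32_Fluc, 1000 cells/well, OPTI-MEM + 5% FBS, o/n 37 deg C 5% CO2; 23 nL cpd by pin tool, 24 hr; Steady-Glo 30 min RT, luminescence.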
# * marks the source's active call; other numbers are inactive results; i = inactive; ? = inconclusive; nt = no result shown; [ ] = dose if it differs, or a comment. Compounds with a hit are over-represented: about 2.2% of the library has one in this group of screens. Unless noted, calls follow the shape of the dose curve; as a rule, active = well fitted curve in the direction sought with a large enough effect; inconclusive = small, poorly fitted or top-dose-only effect, or another doubt; inactive = no such curve, though single readings can be large; an effect the other way counts as inactive or inconclusive.
SMILES,Nrf2 inh,GALK inhibitor,miR-21 act,PI4K2A inh,A549 tox,Nrf2 activator
COC(=O)C1=C(c2ccccc2OCc2ccccc2)C[C@@H]2CC[C@H]1N2C(=O)NCc1ccc(C(F)(F)F)cc1,16.4µM*,nt,nt,-2.5,-12.7%,-0.6%
CC(=O)OCC12CC(OC(=O)CC(C)C)C(C)=CC1OC1C(O)C(OC(C)=O)C2(C)C12CO2 (stereo unspecified),0.0206µM*,nt,nt,4.9,nt,-1.6%
COC(=O)C1=C(c2ccc(-c3ccccc3)c(F)c2)C[C@@H]2CC[C@H]1N2C(=O)NC1CC1,?,nt,nt,-1.6,1.3%,-0.9%
CC1=CC(=C2C(=O)NC(=S)NC2=O)C=C(C(F)(F)F)N1Cc1ccccc1,?,-1.3%,22.1%,4.1,14.6µM*,0.4%
CC1OC(OC2C(O)CC(OC3C(O)CC(OC4CCC5(C)C(CCC6C5CCC5(C)C(C7=CC(=O)OC7)C(O)CC65O)C4)OC3C)OC2C)CC(O)C1O (stereo unspecified),0.092µM*,nt,nt,3.4,?,0.4%
CCOc1ccccc1NC(=O)c1sc2nc3c(cc2c1N)CN(Cc1ccccc1)CC3,?,nt,13.2%,-0.6,3.4%,0.7%
COC(=O)C1=C(c2cccc(OCc3ccccc3)c2)C[C@@H]2CC[C@H]1N2C(=O)NCc1ccc(C(F)(F)F)cc1,?,nt,nt,1.2,-10.8%,-0.1%
CC12CC[C@H]3[C@@H](CCC4(O)C[C@H](O)CCC34/C=N/NC(=O)c3ccccc3Cl)C1(O)CCC2C1=CC(=O)OC1 (stereo partly specified),-21.8%,nt,2.6%,-5.8,3.4%,0.2%
CCOc1ccc(CCNC(=O)c2ccc(CS(=O)(=O)c3ccccc3C)o2)cc1OCC,?,nt,20.8%,2.5,-4.9%,3.9%
C[C@H]1CNCCc2ccc(Cl)cc21,nt,nt,nt,-3.2,nt,nt
CCOc1ccc(CCNC(=O)c2cc3c(-c4ccc(OC)c(OC)c4)nn(C)c3s2)cc1OCC,13µM*,nt,27.8%,-6.4,-9.3%,-1.1%
COC(=O)C1=C(c2ccc(-c3ccccc3)c(F)c2)C[C@@H]2CC[C@H]1N2C(=O)NCCOc1ccccc1Cl,16.4µM*,nt,nt,0.4,-19.6%,0.2%
COC(=O)C1=C(c2ccc(Cl)c(C(F)(F)F)c2)C[C@@H]2CC[C@H]1N2C(=O)N1CCCC1,?,nt,nt,-1.6,1.6%,1.1%
C#CC(O)(C=CCl)CC (stereo unspecified),nt,nt,nt,-1.0,nt,nt
C[C@H]1O[C@@H](O[C@H]2[C@@H](O)C[C@H](O[C@H]3[C@@H](O)C[C@H](O[C@H]4CC[C@@]5(C)[C@H](CC[C@@H]6[C@@H]5CC[C@]5(C)[C@@H](C7=CC(=O)OC7)CC[C@]65O)C4)O[C@@H]3C)O[C@@H]2C)C[C@H](O)[C@@H]1O,0.0164µM*,nt,?,-3.0,?,-3.2%
O=C(NCCSc1c(-c2ccccc2)[nH]c2ccccc12)c1ccc(S(=O)(=O)N2CCOCC2)cc1,-29.7%[9.27 µM],nt,?,-0.4,-13.9%,6.1%
COC(=O)C1=C(c2cc3ccccc3s2)C[C@@H]2CC[C@H]1N2C(=O)N1CCC(C)CC1,25.9µM*,nt,nt,-1.4,-8.9%,-0.4%
COC(=O)C1=C(c2cccc(OCc3ccccc3)c2)C[C@@H]2CC[C@H]1N2C(=O)NCCCc1ccccc1,20.6µM*,nt,nt,3.4,-17.4%,-0.3%
COC(=O)[C@@]12CCCCN1[C@H](c1ccc(-c3ccc(Cl)c(Cl)c3)c(OC)c1)[C@@H]1C(=O)N(C)C(=O)[C@@H]12,20.6µM*,nt,nt,-4.5,-13.6%,-1.3%
COC(=O)[C@@]12CCCCN1[C@H](c1ccc(-c3ccc(Cl)c(Cl)c3)c(OC)c1)[C@H]1C(=O)N(C)C(=O)[C@H]12,-0.9%,nt,nt,-2.0,-6.9%,-0.2%
COC(=O)C1=C(c2ccc(F)cc2OCc2ccccc2)C[C@@H]2CC[C@H]1N2C(=O)NCc1cccc(F)c1,?,nt,nt,0.5,-17.8%,-0.2%
Nc1ccc2ccc3cccc[n+]3c2c1,13µM*,-6.0%,3.8%,-6.9,?,4.4%
Sc1ccccc1Cl,nt,nt,nt,2.4,nt,nt
CC1=CC(=C2C(=O)NC(=O)NC2=O)C=C(C(F)(F)F)N1Cc1ccccc1,-2.5%,4.1%,17.5%,-2.2,-11.2%,-0.6%
CN(C)S(=O)(=O)c1ccc(C(=O)NCCSc2c(-c3ccccc3)[nH]c3ccccc23)cc1,-27.1%[9.27 µM],nt,?,2.6,-8.4%,5.3%
CCC1(CCC(C)C)C(=O)NC(=O)NC1=O,nt,nt,nt,i,nt,nt

# Screening results from PubChem.
